Key:
Assay type in all cases: functional
[1] = target: Solute carrier family 2, facilitated glucose transporter member 1 (Homo sapiens) (UniProt P11166); assay: ST_JUDE_LEISH: Cytotoxicity at 2uM final concentration against transgenic Leishmania Mexicana promastigotes LmGLUT1 that are glucose transport deficient and complemented with the human glucose transporter GLUT1. Activity is measured by DNA content using SYBR green in vitro
[2] = target: Hexose transporter 1 (Plasmodium falciparum) (UniProt O97467); assay: ST_JUDE_LEISH: Cytotoxicity at 2uM final concentration against transgenic Leishmania Mexicana promastigotes LmPfHT that are glucose transport deficient and complemented with the Plasmodium falciparum hexose transporter. Activity is measured by DNA content using SYBR green in vitro
[3] = target: Glucose transporter (Leishmania mexicana) (UniProt O61059); assay: ST_JUDE_LEISH: Cytotoxicity at 2uM final concentration against transgenic Leishmania Mexicana promastigotes LmGT2 that are glucose transport deficient and complemented with the L. Mexicana glucose transporter 2. Activity is measured by DNA content using SYBR green in vitro

Solute carrier family 2, facilitated glucose transporter member 1 (Homo sapiens), sequence (P11166 whole entry): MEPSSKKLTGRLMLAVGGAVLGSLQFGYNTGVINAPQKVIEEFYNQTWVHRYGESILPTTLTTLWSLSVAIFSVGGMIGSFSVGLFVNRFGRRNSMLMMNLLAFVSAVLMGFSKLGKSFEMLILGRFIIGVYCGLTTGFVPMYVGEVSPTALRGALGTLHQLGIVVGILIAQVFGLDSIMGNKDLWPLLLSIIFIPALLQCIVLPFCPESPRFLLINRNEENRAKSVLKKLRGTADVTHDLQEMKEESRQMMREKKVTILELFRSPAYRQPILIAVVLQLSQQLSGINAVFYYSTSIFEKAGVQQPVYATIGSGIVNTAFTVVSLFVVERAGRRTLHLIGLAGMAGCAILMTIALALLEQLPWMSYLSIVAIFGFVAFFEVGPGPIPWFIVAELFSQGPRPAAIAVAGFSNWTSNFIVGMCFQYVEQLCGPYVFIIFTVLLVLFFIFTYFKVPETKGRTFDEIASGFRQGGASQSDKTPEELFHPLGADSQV

COCCN1CCC(N(Cc2ccc(-c3ccc(OC(F)(F)F)cc3)cc2)C(=O)Cn2c(CCc3cccc(F)c3F)cc(=O)c3ccccc32)CC1
inhibition [1]: 4.31%
inhibition [2]: 4.88%
inhibition [3]: 4.4%

S=C(NCCc1ccccc1)Nc1ccc2ncsc2c1
inhibition [1]: -0.85%
inhibition [2]: 1.14%
inhibition [3]: -0.73%

CCCCCC(=O)N1CCOC(CCN2CCc3c(c4ccccc4n3C)C2)(c2ccc(Cl)c(Cl)c2)C1 (stereo unspecified)
inhibition [1]: 10.5%
inhibition [2]: 7.81%
inhibition [3]: 9.52%

N#Cc1ccc2c(c1)CCN(CCC1CCC(NC(=O)/C=C/c3cccc4cc[nH]c34)CC1)CC2 (stereo unspecified)
inhibition [1]: 8.95%
inhibition [2]: 9.87%
inhibition [3]: 3.01%

CCC(C)c1ccc(Nc2nc(C)cc(N(CC)CCCN3CCCCC3)n2)cc1 (stereo unspecified)
inhibition [1]: -1.09%
inhibition [2]: 0.87%
inhibition [3]: 1.67%

COc1ccc2nccc([C@@H](O)CN3CCC(NCc4ccc5c(n4)NC(=O)CS5)C(F)C3)c2c1 (stereo partly specified)
inhibition [1]: 2.08%
inhibition [2]: 1.5%
inhibition [3]: 1.99%

COc1ccc(NC(=O)[C@H](Cc2ccccc2)Nc2cc(C)nc(NCCc3ccc(F)cc3)n2)cc1
inhibition [1]: 11.8%
inhibition [2]: 13%
inhibition [3]: 10%

CN1CCC(NCc2cccc(-c3ccc(S(=O)(=O)NCc4ccccc4)c(F)c3)c2)CC1
inhibition [1]: 2.09%
inhibition [2]: 3.75%
inhibition [3]: 4.35%

COc1ccc(CNCc2ccsc2)cc1-c1ccc(S(=O)(=O)NCCN2CCCC2)c(C)c1
inhibition [1]: -0.35%
inhibition [2]: -1.19%
inhibition [3]: -4.07%

Cc1cc(CNCCCCCCNCc2ccc(Cl)cc2)ccc1O
inhibition [1]: 9.89%
inhibition [2]: 7.77%
inhibition [3]: 9.18%

Cc1cc2c(cc1C(F)(F)F)N(C(=O)Nc1cc(C(=O)NCCN(C)C)cc(C(F)(F)F)c1)CC2
inhibition [1]: 4.3%
inhibition [2]: 2.66%
inhibition [3]: 3.69%

NCc1cccc(-c2ccc3ccnc(N)c3c2)c1
inhibition [1]: 0.01%
inhibition [2]: 0.05%
inhibition [3]: 1.2%

Nc1nc2c(ncn2OC[C@H]2COP(=O)(O)CO2)c(=O)[nH]1
inhibition [1]: -2.05%
inhibition [2]: 0.55%
inhibition [3]: -1.54%

CN(C)CCOc1cc(NC(=O)Nc2ccc(-c3ccccc3)cc2)ccc1I
inhibition [1]: 12.5%
inhibition [2]: 12.7%
inhibition [3]: 12.6%

O=C(Nc1cc(C(F)(F)F)ccc1-n1cncn1)C1(c2ccccc2)CC1
inhibition [1]: -1.28%
inhibition [2]: -1.95%
inhibition [3]: 0.27%

Cc1cc(C)cc(OCC(O)CN(CCN2CCOCC2)C(=O)Nc2ccc(Br)cc2)c1 (stereo unspecified)
inhibition [1]: 12.2%
inhibition [2]: 9.85%
inhibition [3]: 13.4%

CCS(=O)(=O)c1ccc(OC)c(Nc2nccc(-c3c(-c4cccc(NC(=O)c5c(F)cccc5F)c4)nn4ncccc34)n2)c1
inhibition [1]: 6.13%
inhibition [2]: 3.41%
inhibition [3]: 2.02%

C=C[C@]1(C)C[C@@H](OC(=O)c2n[nH]c3ccccc3c2=O)[C@]2(C)[C@H](C)CC[C@]3(CCC(=O)[C@H]32)[C@@H](C)[C@@H]1O
inhibition [1]: 5.34%
inhibition [2]: 0.28%
inhibition [3]: -0.71%

Cc1cccc(NC(=O)c2ccc(C(=O)NC3CCN(CC4CCCCC4)C3)cc2)c1 (stereo unspecified)
inhibition [1]: 5.04%
inhibition [2]: 3.98%
inhibition [3]: -1.15%

CCOC(=O)c1ccc(NC(=O)c2ccccc2C(=O)O)cc1
inhibition [1]: 0.53%
inhibition [2]: 1.23%
inhibition [3]: -0.02%

Cc1nnsc1C(=O)Nc1cccc(-c2cccc(-c3nc4cccc(C)c4[nH]3)c2)c1
inhibition [1]: -0.36%
inhibition [2]: -1.04%
inhibition [3]: -5.1%

COCCNCc1cccc(-c2cccc(CNC3CCN(Cc4ccccc4)CC3)c2)c1
inhibition [1]: 2.73%
inhibition [2]: 2.84%
inhibition [3]: 2.88%

COc1cc(NC(=O)c2sc(-c3ccc(Cl)cc3)cc2Cl)ccc1OCCN1CCCC1
inhibition [1]: 9.58%
inhibition [2]: 9.57%
inhibition [3]: 9.29%

Nc1nnc(-c2ccc(Cl)c(Br)c2)c(N)n1
inhibition [1]: -0.74%
inhibition [2]: 1.8%
inhibition [3]: 4.94%

O=C(Nc1cccc(-c2cccc(-c3nc4cc(C(F)(F)F)ccc4[nH]3)c2)c1)c1ccncc1
inhibition [1]: 5.04%
inhibition [2]: 7.47%
inhibition [3]: 2.56%

CN1CCN(Cc2cc3cc(NC(=O)/C=C/c4ccc(Cl)cc4)ccc3s2)CC1
inhibition [1]: 4.5%
inhibition [2]: 0.55%
inhibition [3]: 1.01%

Nc1ncc(-c2ccc3ncccc3c2)c(N)n1
inhibition [1]: 0.18%
inhibition [2]: 0.97%
inhibition [3]: 1.18%

COc1cc2nc(N3CCC(CNC(=O)c4ccc(-c5ccc(-c6noc(C)n6)cc5C)cc4)CC3)nc(N)c2cc1OC
inhibition [1]: 8.2%
inhibition [2]: 7.8%
inhibition [3]: 5.29%

FC(F)(F)c1ccc2[nH]c(-c3ccc(-c4cccc(CNCCN5CCNCC5)c4)cc3)nc2c1
inhibition [1]: 0.53%
inhibition [2]: -0.94%
inhibition [3]: -1.87%

O=C(Cn1c(CCc2cccc(F)c2F)cc(=O)c2ccccc21)N(Cc1ccc(-c2ccc(C(F)(F)F)cc2)cc1)C1CCN(CCO)CC1
inhibition [1]: 4.1%
inhibition [2]: 3.74%
inhibition [3]: 4.47%

COC(=O)c1cccc(CNCc2cccc(-c3ccc(-c4nc5cccc(C)c5[nH]4)s3)c2)c1
inhibition [1]: 1.43%
inhibition [2]: 0.6%
inhibition [3]: 0.69%

COc1ccc(-c2cnc3ccc(N4CCCC4)nn23)cc1OC
inhibition [1]: 0.89%
inhibition [2]: 0.65%
inhibition [3]: 2.83%

From ChEMBL document CHEMBL3433997, “St. Jude Leishmania screening dataset” (2016)
